Reference: PubChem BioAssay AID425 (Sanford-Burnham Center for Chemical Genomics, 2006)
In all, about 110,000 compounds went through this assay and about 190 (0.17%) were called active. The entries come from a sample that favours actives as a whole. Measured potencies and affinities stand elsewhere. A number with no mark means an inactive call. Cut-off read from the data, not from the text of the source: active = inhibition above about 50%; inactive = the rest.

What follows are compounds tested against Dual specificity protein phosphatase 6 (Rattus norvegicus) (UniProt Q64346) (assay: inhibition of rat DUSP6 enzyme activity – biochemical, in vitro, primary screen (AID 425;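 note: plate controls were vehicle for no effect and reference inhibitor for full effect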)). Conditions: recombinant MKP-3 phosphatase activity, fluorescence; at 20 µM; stronger effect = higher value.
Chain of Dual specificity protein phosphatase 6 (Rattus norvegicus) (Q64346 whole entry, looked up): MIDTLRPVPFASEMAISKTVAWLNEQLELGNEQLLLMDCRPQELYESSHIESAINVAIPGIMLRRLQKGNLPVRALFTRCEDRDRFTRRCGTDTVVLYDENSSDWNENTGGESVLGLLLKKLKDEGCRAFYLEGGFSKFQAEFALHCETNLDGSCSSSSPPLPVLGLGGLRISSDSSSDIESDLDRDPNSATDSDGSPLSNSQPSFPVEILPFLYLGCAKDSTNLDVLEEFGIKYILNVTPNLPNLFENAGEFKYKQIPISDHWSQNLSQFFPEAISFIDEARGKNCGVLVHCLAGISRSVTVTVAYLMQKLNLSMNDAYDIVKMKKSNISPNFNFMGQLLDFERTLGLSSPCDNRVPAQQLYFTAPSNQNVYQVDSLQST
With `O=C1NC(=S)S/C1=C/c1ccccc1OS(=O)(=O)c1ccccc1[N+](=O)[O-]` the inhibition was 1.4%.
`O=C(CN1CCN(Cc2ccccc2Cl)C1=O)NC1CCCCCCC1` showed an inhibition of -3.3%.
`CCCCOC(=O)c1c(NC(=O)C2C3CCC(C3)C2C(=O)O)sc2c1CCCC2` (configuration not stated) was tested, and the inhibition was 0%.
For `Cc1ccccc1-n1c(O)c(C=C2C=CC=N2)c(=O)[nH]c1=S`, the inhibition was 45.4%.
For `CC1CC(=O)c2cnc(NCC3CCCO3)nc2C1` (configuration not stated), the inhibition was -7.6%.
In the case of `O=C1C=CC2=C3Oc4c(ccc5cc(O)ccc45)C(c4ccccc4C(=O)O)C3C=CC2=C1` (configuration not stated), the inhibition is reported as 82.7% (active).
`COCCn1c(SCC(=O)Nc2cccc(OC)c2)nnc1-c1ccc(Cl)cc1` showed an inhibition of -2.5%.
In the case of `Cc1ccc(/C(O)=C2\C(=O)C(=O)N(CCCC(=O)O)C2c2ccccc2)cc1` (configuration not stated), the inhibition is reported as 2.5%.
Compound `CC(C)c1ccc(NC2=NS(=O)(=O)c3cc([N+](=O)[O-])ccc32)cc1` has an inhibition of 2.8%.
Compound `CC(=O)CC(=O)Nc1ccc(C)c(Cl)c1` has an inhibition of -2.2%.
`COc1cccc(/C=N/n2c(SC)nnc2-c2ccccc2)c1O` gave an inhibition of -6.8%.
With `O=C1NC(=O)/C(=C/c2ccccc2[N+](=O)[O-])S1` the inhibition was 79.4% (active).
For `COc1cccc(C(=O)NNC(N)=O)c1`, the inhibition was -2.5%.
In the case of `Cc1ccc(C(=O)Nc2ccccc2C(=O)N2CC(C)OC(C)C2)cc1` (configuration not stated), the inhibition is reported as 1.8%.
Compound `O=C(NCC1CCCO1)c1cc2nc(-c3ccco3)cc(C(F)(F)F)n2n1` (configuration not stated) has an inhibition of 0.3%.
With `CCC(=O)N1CCc2cc(Br)cc(S(=O)(=O)N3CCN(C(=O)c4ccco4)CC3)c21` the inhibition was 4.6%.
`O=C1C=CC(=O)c2c1c(-c1ccccc1)nn2-c1ccccc1` was tested, and the inhibition was 63.4% (active).
Work on `O=C(CN1C(=O)/C(=C/c2ccccc2)SC1=S)Nc1cccc(C(=O)O)c1` yielded an inhibition of -1%.
In the case of `COc1ccc(Cl)cc1C(=O)Nc1ccc(N(C)C)cc1`, the inhibition is reported as 0.6%.
Compound `COc1ccc(/C=C2\C=C(c3ccc(Br)cc3)OC2=O)cc1[N+](=O)[O-]` has an inhibition of 5.6%.
`NC(=O)C1(N2CCCCC2)CCN(CC(=O)Nc2ccc(Oc3ccccc3)cc2)CC1` gave an inhibition of -17%.
In the case of `O=C(O)c1cc(S(=O)(=O)O)ccc1O`, the inhibition is reported as -4.1%.
For `Cc1ccc2c(c1)c1nc3ccccc3nc1n2CCN1CCOCC1`, the inhibition was 1.9%.
Work on `COc1cc(/C=C2\NC(=S)NC2=O)c([N+](=O)[O-])cc1OC` yielded an inhibition of 13.3%.
In the case of `O=C(Cn1nc(Cc2cccnc2)c2ccccc2c1=O)Nc1ccc2c(c1)OCO2`, the inhibition is reported as -0.1%.
With `CCc1c(C)nc2c(OC)cccc2c1Cl` the inhibition was 2.1%.
For `O=c1oc2c(O)c(O)ccc2c2c1CCC2`, the inhibition was 7.2%.
Compound `CCOc1ccc(C(=O)NCc2ccc3c(c2)OCO3)cc1` has an inhibition of -3%.
`Cc1cccc(-c2nnc(SCc3nc4ccccc4[nH]3)n2Cc2ccco2)c1` was tested, and the inhibition was -6.8%.
`Cc1cccc(C)c1NC(=O)c1ccc2c(c1)OCCO2` was tested, and the inhibition was 2.1%.
In the case of `O=C(O)c1cccc2c1NC(c1cccc(Cl)c1Cl)C1CC=CC21` (configuration not stated), the inhibition is reported as 27.8%.
`Cc1ccc(C2SCC(=O)N2CCCN(C)C)cc1` (configuration not stated) was tested, and the inhibition was -0.2%.
Work on `NC(=O)C1C(=O)Oc2ccccc2C1=O` (configuration not stated) yielded an inhibition of 1.6%.
Compound `O=c1[nH]c(=O)n(-c2ccccc2Cl)c(O)c1C=C1C=CC=N1` has an inhibition of 3.3%.
`COc1ccc(NC(=O)/C(=C\c2ccco2)NC(=O)c2ccco2)cc1` showed an inhibition of 4.4%.
`CCn1c(=O)cc(SCC(=O)Nc2ccc3c(c2)OCCO3)c2ccccc21` showed an inhibition of 2.8%.
In the case of `O=C(O)c1ccc(N=Cc2ccc([N+](=O)[O-])s2)cc1`, the inhibition is reported as 83.1% (active).
Compound `O=c1/c(=C\c2ccc(-c3cccc(Br)c3)o2)sc2nc3ccccc3n12` has an inhibition of 1.3%.
For `O=C(c1ccc(N2CCN(C(=O)c3ccccc3)CC2)cc1)c1cccc(F)c1`, the inhibition was 4.8%.
With `O=C(COc1ccc(Cl)cc1)Nc1nc(-c2ccc(Cl)cc2)cs1` the inhibition was 2.6%.
In the case of `Cc1cc([N+](=O)[O-])ccc1NCc1ccco1`, the inhibition is reported as 0.4%.
`O=c1/c(=C/c2ccc(-c3ccccc3)o2)sc2nc3ccccc3n12` was tested, and the inhibition was -5.1%.
With `CCOC(=O)CSc1nnc(Cn2nnc(-c3ccccc3)n2)n1C` the inhibition was 0.9%.
For `O=C(NC1(O)C(=O)c2ccccc2C1=O)c1ccccc1`, the inhibition was 21.6%.
For `COc1ccc(Cl)cc1NC(=O)c1cc2nc(-c3ccccc3)cc(C)n2n1`, the inhibition was 63.8% (active).
`O=C(COc1ccc(=O)n(-c2ccccc2)n1)Nc1ccccc1` showed an inhibition of 1.2%.
Compound `Cc1ccc2oc(-c3cccc(NC(=O)COc4ccccc4[N+](=O)[O-])c3C)nc2c1` has an inhibition of 0.7%.
